Experimental data published in the supplement of paper PMC11417369.
± gives the standard deviation of the averaged measurements. Over roughly 25,000 sequences, “ln(normalized median fluorescence intensity)” has its median near 10; the highest 2% begin near 12. Shown is part of a subset that was picked to be rich in the highest values.

These sequences were tested on PfAP2-G AP2 domain (GST-tagged) (assay: gcPBM binding intensity (ln(normalized median fluorescence intensity)); higher = stronger DNA binding).
How it was run: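 For binding intensity, the highest Masliner-normalised natural-log median intensity across replicate spots of either probe orientation was taken. Protein bound to the array was stained with Alexa488 anti-GST antibody and scanned at 488 nm. The protein, GST-tagged P. falciparum DNA-binding domains from E. coli at about 25 μg on average, had been applied for 1 h to an Agilent 4 × 180k array of primer-extended double-stranded 36-bp intergenic genomic probes and negative controls.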

Row | Sequence | gcPBM binding intensity (ln)
1 | AATAATAACTGTAGGTGTACGTAAAAAAAAAATTAT [XGTACX_site3133] | 11.7 ± 0.96
2 | TATATTTAACATACTTTTTTTTTTTTTTTTTTTTTT [CACACA_negctrl_site938] | 10.9 ± 0.45
3 | ATTTGGCATAAACACACACACACACCCACCCACATA [CACACA_site8096] | 10.6 ± 0.38
4 | ATTTATATTTATAAATGTACACATATATATTTCATT [XGTACX_site2723] | 11.2 ± 0.63
5 | TATTATATATATAACTGTACGTTTATAATATAAAAA [XGTACX_site3778] | 11.4 ± 1.1
6 | AATATTTATATTTAGTGTACAGAAATAAAAAAAAAA [XGTACX_site6066] | 11.3 ± 0.93
7 | AATAAAATAATAGGCACACATATATATATATATTAT [CACACA_site273] | 10.1 ± 0.26
8 | TAAAATATACAAATTTGTACATATATATGTATGTAT [XGTACX_site1127] | 10.9 ± 0.38
9 | AAGGATATAAAAAAACGTACGTACGATAATATAATT [XGTACX_site1292] | 11.6 ± 0.91
10 | TATACATTTTTATAAAGTACACAAAAATAAATATAA [XGTACX_site1647] | 11.5 ± 0.95
11 | TTTCTTGGGAGACATGCATGTACCAGAACAAAATAA [TGCATGCA_site272] | 10.9 ± 0.64
12 | AAAAATATTAAAAGGCGTACAATACCTGTATGCAAC [XGTACX_site6069] | 11.6 ± 1
13 | AAATATTTTGCATACACATGCAAATATTTTTTACAT [TGCATGCA_site554] | 9.8 ± 0.11
14 | GTATGTATATATGTATGTACTTATGTATCATTATTA [XGTACX_site2438] | 11.2 ± 0.83
15 | TTCAGTGTATACATATGTACATATATATATATATAT [XGTACX_site1621] | 11.3 ± 0.56
16 | TTTTTTTTTTTTTTTACACACATTTGAATAACTTTA [CACACA_site6810] | 9.75 ± 0.34
17 | AAAAATATAATATAATGTACACAAAAAAAAAAAATC [XGTACX_site1427] | 11.4 ± 0.71
18 | TATATATATATATGTACACACATATATACCTTTCAT [CACACA_site2679] | 11.4 ± 0.81
19 | AAAAGACATTTTTTTTTATAAATACACACGTACGTG [TGCATGCA_negctrl_site281] | 11.1 ± 0.72
20 | TCCTCTTCAATATATATATATTATAAATAAATAAAT [CACACA_negctrl_site1756] | 9.91 ± 0.38
21 | CTCATCCTTACATACACACACATATATATATATATA [CACACA_site103] | 10.3 ± 0.41
22 | ACTTTGCGTTAAAAGAGTACATAATATTTTTTTTTT [XGTACX_site7533] | 11.2 ± 0.73
23 | AAAAAAAAAAAAAAAAGTACACACTTTTGCCTACAT [XGTACX_site6583] | 11.6 ± 0.86
24 | TATATATATATAAGAAGTACAGAAAATTAGAAAAAA [XGTACX_site8773] | 11.7 ± 1.1

Row | Sequence | gcPBM binding intensity (ln)
25 | TTATATATTAATAGTAGTACTATATTGAATCACCCC [XGTACX_site2868] | 11.3 ± 0.85
26 | TGTTTGATGGTACACGTACACACCTTGCAAATATTT [CACACA_site888] | 11.8 ± 1.2
27 | AAAAAAAAAAAAAAAAGTACAAGCATTGCGTTTTAA [XGTACX_site6075] | 11.5 ± 0.83
28 | ATATATATTAACAATACACACGTGTATACCTTATTG [CACACA_site5258] | 10.5 ± 0.22
29 | GAAAAAAAAAAAAGGGGTACATTTATTTTATCAATA [XGTACX_site8331] | 11.5 ± 1
30 | CACTTTATACGTAATTGTACTTTTTCTTTTTTTTAT [XGTACX_site3175] | 11.5 ± 0.86
31 | TATGATTTTTATATATGTACGTATGGTGTTTTACAA [XGTACX_site6100] | 11.3 ± 0.53
32 | GTTTTTGAGTAGTACACACACAATAAGGATGGATTC [CACACA_site3192] | 11.5 ± 0.97
33 | TATTTTTAAAATATAAGTAAAAAAATAATATAAACT [TGCATGCA_negctrl_site283] | 10.1 ± 0.11
34 | TTCATATGGAATAAAAGTACGTATTAAAACAATTTT [XGTACX_site8742] | 11.1 ± 0.59
35 | AACAGATAAAAGGGTACACACATATATACATGTACA [CACACA_site225] | 11.6 ± 0.88
36 | TTGTAGATATTTATATGTACGAATTTATAAATATAG [XGTACX_site3611] | 11.1 ± 0.76
37 | ATATAATATATATGGTGTACATTTTTTAGTGCTATT [XGTACX_site1662] | 11.4 ± 0.76
38 | ACATTTTTGGTTTTAGTGCAATATGAATTATTTTAT | 10.12 ± 0.078
39 | GTTATTAAAAACGGGTGTACACATATATAAATATAT [XGTACX_site1234] | 11.6 ± 0.86
40 | TATTGTTCTTATTTAGTGCATATATAATATAATATA [GTGCAC_site9827] | 10.3 ± 0.33
41 | AATTATTCTATATATTGTACATGTTTGTTTTTTTTT [XGTACX_site3130] | 10.9 ± 0.42
42 | TTTTTTTAATAAAAGTGTACCAAATTATATACACAT [XGTACX_site6811] | 11.1 ± 0.64
43 | AAAATAATAAAAAACTGTACGAATTAAAAATTAACA [XGTACX_site8454] | 11.1 ± 0.8
44 | AACGATATCTGTACTACACACATTATGTCATCCTAT [CACACA_site5374] | 11.8 ± 1.1
45 | AACATACAGAAACACACACACACACCCACACCCACA [CACACA_site493] | 10.4 ± 0.31
46 | CACAAACAAAAACACACACACACACCGACAAAAATG [CACACA_site5362] | 10.5 ± 0.38
47 | ATGTATGAAAAAATGTGTACATAATTTTTTTTTTTT [XGTACX_site5444] | 11.7 ± 1
48 | TATTTTTTTAAAATAGGTACACAATCAAACATTTAT [XGTACX_site8785] | 11.4 ± 0.97

Row | Sequence | gcPBM binding intensity (ln)
49 | TATAAATAAAAGTGTACACACATTAAAATCAAACGT [CACACA_site5316] | 11.7 ± 0.89
50 | TATATTTATTATAACACACACATATATATATTATAT [CACACA_site1061] | 9.905 ± 0.064
51 | AATGTACAAATACGTACACACATATATATATATATA [CACACA_site1542] | 11.6 ± 0.93
52 | TATATTTACATTGTAACACACATGAAATATATATAT [CACACA_site61] | 9.93 ± 0.2
53 | AAGGTGGGAAAAAATAGTACACAACAAAAATGTATG [XGTACX_site8741] | 11.7 ± 1
54 | AAAAAAATTAAATGGGGTACAATAAGGGTCAAATAT [XGTACX_site8669] | 11.6 ± 0.93
55 | CATTATTATTAACATACACACGTGTTATATACCCCC [CACACA_site9365] | 11 ± 0.61
56 | TTTTAATGATATATGAGTACACATTGTTTTTTATAA [XGTACX_site1072] | 11.6 ± 1
57 | ATATTAAATATAATTTGTACGCATTTTTTTTTTTTT [XGTACX_site1910] | 11.5 ± 0.82
58 | AAAAAAAAAAAACATACACACATACATACAGATATA [CACACA_site4681] | 9.94 ± 0.13
59 | TATGCTATTATATATGTACACACCAATTTATTTATA [CACACA_site3918] | 11.3 ± 0.74
60 | TATTTTCAAAATGTTGTACACACAAAAAAAAAAAAA [CACACA_site8437] | 11.5 ± 1.1
61 | ATTTTATTAATTTGGTGTACTTAATTTATATTTTTC [XGTACX_site4947] | 11.6 ± 0.92
62 | TTTTTAATATATAAAGATAATAATAAATAAAATTCA [CACACA_negctrl_site657] | 9.46 ± 0.12
63 | TCATATATATTATACACACACATATATAAATATATA [CACACA_site967] | 10 ± 0.23
64 | CTATTAATGTACTCTACACACATATAAGAGGACATT [CACACA_site471] | 11.6 ± 0.86
65 | TGAAATAAAATTTGTACACACATATATATATATATA [CACACA_site586] | 11.1 ± 0.81
66 | TACTGAAATAATTATTTAAACGTTTTTATATGTATT [CACACA_negctrl_site487] | 9.83 ± 0.042
67 | CATATTTTGAACTTCACACATATATATATATATATA [CACACA_site4228] | 10.3 ± 0.54
68 | TTATAAATATAATATTGTACAAAATTTTAACATGTC [XGTACX_site5259] | 10.9 ± 0.59
69 | TTTTATGGAAAGTGTTGTACATATTTTTGTATATGT [XGTACX_site7356] | 11.4 ± 0.76
70 | TATAAATATTATAATTGTACATATTATAAAAATTTT [XGTACX_site2719] | 11 ± 0.75
71 | TATATATATATATTATGTACTCATTTATTATCTTTT [XGTACX_site8051] | 11.4 ± 1.1
72 | AATATTTATTTTACATGTACTTATTTTTCTTTTAAC [XGTACX_site3631] | 11.4 ± 0.88

Row | Sequence | gcPBM binding intensity (ln)
73 | AGGTGCAAAAATAAAACATGCAAAAATAAAAATGAA [TGCATGCA_site502] | 10.07 ± 0.028
74 | GTATATTAATAAACATGTACACAATTTATTTATATT [XGTACX_site1012] | 11.5 ± 0.98
75 | AATTTTGTTAAAAGGACACACAATTCAATATATTAA [CACACA_site647] | 11.1 ± 0.73
76 | AGTAATAAATTTTATACATGCATAAAAAAAAAAAAA [TGCATGCA_site661] | 9.72 ± 0.27
77 | TAATTTATAAAAAATTGTACATTAAACATATATATA [XGTACX_site5164] | 10.8 ± 0.56
78 | AATTTCCTTTTTTAAAGTACACAAAAGTTCACTTTG [XGTACX_site4460] | 11.6 ± 0.98
79 | ATATATATGTATGTATGTACACACAAAAAATGGAAT [XGTACX_site7879] | 11.5 ± 0.79
80 | ACATAAATAATAAAAACACACATATGTACAGATATA [CACACA_site5112] | 11.1 ± 0.59
81 | ACTACTCCATTAAGTAGTACACAAAAAAAAAAAATA [XGTACX_site7031] | 11.8 ± 1.1
82 | TTTTCATGTTGTAAAGCATGCTTTACTCATAAAAAA [TGCATGCA_site917] | 9.95 ± 0.23
83 | TATATACAAATATGTACACACATTACAGATGTACAT [CACACA_site6586] | 11.8 ± 0.82
84 | ATATATATTTATATATGTACATATTTTTGTGTATTT [XGTACX_site1183] | 11.3 ± 0.79
85 | AATTATATATTATCATGTACAAATATAGTAATACAA [XGTACX_site6845] | 10.7 ± 0.4
86 | TTTTTTTTTTTAATATGTACGTAAAATAAGTTTAAA [XGTACX_site6495] | 11.4 ± 0.95
87 | TATGTGTAATATTTTTGTACAGAAAAAAAAAAAAAA [XGTACX_site7075] | 10.8 ± 0.77
88 | AAAAAAATAACAAAGTGTACTTTTATATTTTACATA [XGTACX_site8954] | 11.3 ± 0.93
89 | AAAAAAGAAACAAACACACATACATACAAACAAACA [CACACA_site142] | 10.3 ± 0.28
90 | TCACTATAATAATTTACACACATTTTAAGAAAATGG [CACACA_site5867] | 10 ± 0.18
91 | AAATTTTAAATAGTATGTACGTATGAAATATATATG [XGTACX_site7511] | 11.4 ± 0.79
92 | AATTTATGTTTTAAAAGTACTTTTCTAATTTATAAA [XGTACX_site1593] | 11.1 ± 0.72
93 | GAAAAGTAGACAATATGTACATATAGTATTTATAAA [XGTACX_site878] | 11.1 ± 0.69
94 | TCATATTCCAAGTGTACACATAAATCCCTAATAACA [CACACA_site5167] | 11.7 ± 0.94
95 | TGCAATATATCAAAGTGTACATGCAATAAAAAAAAA [XGTACX_site652] | 11.1 ± 0.71
96 | TTTTTTAAATTTTGAATTATAACTACATTAAAGAAA [GTGCAC_negctrl_site279] | 9.8 ± 0.33
